Our source for the activity (protection/inhibition) values is PubChem BioAssay AID651871 (Sanford-Burnham Center for Chemical Genomics, 2012).

“And” between values parts separate entries of the source, which are not always exact repeats. Equal values may be shown once.

The assay relates to HL-1. In words: protection of cardiomyocytes from stress damage, SAR follow-up, cell-based, panel, H9c2 and HL-1, ATP luminescence, set 2 (AID 651871).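 Note: cells exposed to stressor for 2 h before ATP readout; reference of the scale not given here.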 Conditions: H9c2/HL-1 cardiomyocytes, H2O2 oxidative stress; with H2O2, run 3, at 79 µM (top of the series).
On to `COc1ccc2c(c1OC)C(=O)N1c3ccccc3C(=O)N(Cc3cccc(Cl)c3Cl)C21` (centres undefined), for which the activity (protection/inhibition) is 5.43% and -7.46% and 6.3%.

Regarding `COc1ccc2nc(-c3cc(OC)c(OC)c(OC)c3)cc(C(=O)NCC(=O)Nc3ccc(C(C)=O)cc3)c2c1`, the activity (protection/inhibition) was 19.5% and 32.9%.

For the compound `CCOC(=O)c1cccc(NC(=O)CNC(=O)c2cc(-c3cc(OC)c(OC)c(OC)c3)nc3ccccc23)c1`, the activity (protection/inhibition) came to 48.4%.

In the case of `COc1cc(-c2cc(C(=O)Nc3cccc(C(=O)NCc4ccccc4)c3)c3ccccc3n2)cc(OC)c1OC`, the activity (protection/inhibition) is 14.7%.
